This is a sample that favours compounds with a hit; in the whole collection about 3% have one here.
Fh CTSL1 inh: Fasciola hepatica cathepsin L1 inhibitors, primary screen, counter-screen for PFM18AAP inhibitor project, biochemical, QFRET, fluorogenic peptide substrate; recombinant F. hepatica cathepsin L1, Z-Leu-Arg-MCA fluorescence; inhibition, % at 5.96 µM; 300,000 compounds, 0.49% hits; AID 1906, 2009;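 active = inhibition above the mean of all tested compounds plus 3 SD, set per screening campaign, cut at about 17% in these data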
PP5 inh: PP5 phosphatase inhibitors, primary screen, biochemical, fluorescence; Serine/threonine-protein phosphatase 5 (Homo sapiens), P53041; purified PP5c, OMFP substrate fluorescence; inhibition, % at 6.7 µM; 320,000 compounds, 0.18% hits;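 active = inhibition above the campaign's mean inhibition across all tested compounds plus 3 SD, cut at about 9.5% in these data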
PAFAH1B3 FP inh: PAFAH1B3 enzyme inhibitors, primary screen, biochemical, fluorescence polarization, human. Platelet-activating factor acetylhydrolase IB subunit alpha1 (Homo sapiens), Q15102. recombinant PAFAH1B3, FP-rhodamine probe. inhibition, % at 3.39 µM. 340,000 compounds, 0.28% hits;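 active = inhibition above the screen-wide average of all tested compounds plus 3 SD, cut at about 25% in these data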
pPAFAH inh: pPAFAH enzyme inhibitors, primary screen, biochemical, fluorescence polarization, human; Platelet-activating factor acetylhydrolase (Homo sapiens), Q13093; recombinant pPAFAH, FP-rhodamine probe fluorescence polarization; inhibition, % at 3.39 µM; 330,000 compounds, 1.5% hits; AID 463082, 2010;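 active = inhibition above the mean inhibition across the screen plus 3 SD, cut at about 25% in these data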;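 also: inhibitors block binding of the rhodamine activity-based probe so polarization drops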
Target sequence (Q13093 whole entry, looked up): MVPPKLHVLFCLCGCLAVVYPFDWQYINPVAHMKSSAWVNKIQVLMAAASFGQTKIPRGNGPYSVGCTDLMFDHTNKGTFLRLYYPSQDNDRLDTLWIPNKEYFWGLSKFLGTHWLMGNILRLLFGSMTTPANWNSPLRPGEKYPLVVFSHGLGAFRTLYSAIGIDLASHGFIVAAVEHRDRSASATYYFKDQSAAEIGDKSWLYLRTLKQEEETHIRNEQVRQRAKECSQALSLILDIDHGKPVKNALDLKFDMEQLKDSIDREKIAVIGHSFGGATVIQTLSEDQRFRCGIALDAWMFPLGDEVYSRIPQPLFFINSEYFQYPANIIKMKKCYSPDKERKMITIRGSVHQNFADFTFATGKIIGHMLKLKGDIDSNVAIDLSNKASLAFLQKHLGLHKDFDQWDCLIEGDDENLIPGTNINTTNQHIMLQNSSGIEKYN
PAFAH2 FP inh: PAFAH2 enzyme inhibitors, primary screen, biochemical, fluorescence polarization, human; Platelet-activating factor acetylhydrolase 2, cytoplasmic (Homo sapiens), Q99487; recombinant PAFAH2, FP-rhodamine activity probe; inhibition, % at 3.39 µM; 340,000 compounds, 0.99% hits; AID 492956, 2010;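 active = inhibition above the mean over all tested compounds plus 3 SD, cut at about 30% in these data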;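 also: inhibitors block probe labeling of enzyme so polarization drops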
PAFAH1B2 FP inh: PAFAH1B2 enzyme inhibitors, primary screen, biochemical, fluorescence polarization, human; recombinant PAFAH1B2, FP-rhodamine activity probe; inhibition, % at 3.39 µM; 340,000 compounds, 1.2% hits;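 active = inhibition above the mean of all tested compounds plus 3 SD, cut at about 24% in these data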
A number is an active result; i = inactive; nt = no result given.

SMILES	Fh CTSL1 inh	PP5 inh	PAFAH1B3 FP inh	pPAFAH inh	PAFAH2 FP inh	PAFAH1B2 FP inh
CCCN1CCN(CC(O)COC(c2ccc(OC)cc2)c2ccc(OC)cc2)CC1 (configuration not stated)	i	i	i	i	i	i
Cc1ccc(-c2cc(C(=O)O)c3cc(Br)ccc3n2)o1	i	i	i	28	i	i
O=C(CSc1nnc(C2CCCCC2)o1)N1CCCCC1	23	i	i	i	i	i
COc1cc(CN2CCNC(=O)C2CC(=O)N(C)CCN2CCOCC2)cc(OC)c1 (configuration not stated)	nt	nt	i	nt	i	i
CCC(=O)NCCc1nc2cc(NC(=O)c3ccco3)ccc2n1C	i	i	i	i	i	i
CC1=C(/C=C/C(=O)O)C(C)(C)CCC1	i	i	i	i	i	i
CCn1nc(C)cc1C(=O)N1CCCC(N2CCN(Cc3ccc4c(c3)OCO4)CC2)C1 (configuration not stated)	i	i	i	i	i	i
O=C(O)c1ccn2c(C(=O)c3ccc(Cl)cc3)c(-c3ccccc3)cc2c1	i	i	i	i	i	59.0
Cc1noc(C)c1-c1nc(CS(=O)(=O)c2ccc(Cl)cc2)no1	i	i	i	i	i	30
Cc1cccc(C)c1NC(=O)CN(C)C(=O)c1ccc(NS(=O)(=O)c2ccc3[nH]c(=O)[nH]c3c2)cc1	i	i	i	i	i	i
Cc1ccc(NC(=O)CSc2n[nH]c(-c3ccncc3)n2)cc1C	i	i	i	29	i	i
CC(C)(C)c1ccc(-c2cnco2)cc1	i	i	i	i	i	i
COc1ccc(-c2nc3c(-c4ccc(Cl)cc4)cnn3cc2C)cc1F	i	i	i	i	i	i
O=C(CCN1C(=O)C2C3C=CC(C3)C2C1=O)N1CCCCC1 (configuration not stated)	i	i	i	i	i	i
CCCCCNC(=O)C(C)Sc1ccc(Cl)cc1 (configuration not stated)	i	i	i	i	i	29.8
Cc1ccc(S(=O)(=O)N2[C@@H](c3ccc(C(C)C)cc3)C(C(=O)O)=C[C@H]2C(C)(C)C)cc1	nt	nt	i	i	i	28
O=S(=O)(NCCc1ccccc1)c1ccc(Br)cc1	i	i	i	i	i	28
Nn1c(SCC(=O)N2CCN(S(=O)(=O)c3ccc(Cl)cc3)CC2)nnc1-c1cccs1	i	i	i	31	i	i
ONC(=Nc1ccc(Cl)cc1)c1ccccc1	i	i	i	i	i	36
Cc1ccc(NC(=O)COC(=O)CCC(=O)c2cccs2)cc1S(=O)(=O)N1CCOCC1	i	i	i	i	i	i
Cc1c(Cl)cccc1NC(=O)CSCc1cc(=O)[nH][nH]1	i	i	i	25	i	i
Cc1cc(CCNC=O)c(C)c2c1oc1ccccc12	nt	nt	i	nt	i	i
Cc1ccc(NC(=O)COC(=O)CCC2CCCC2)cc1S(=O)(=O)N1CCOCC1	nt	nt	i	33	32	i
Cc1ccc(NC2CCCN(C(=O)CSc3ccncc3)C2)cc1C (configuration not stated)	nt	nt	i	nt	i	i
Cc1oc(=O)c(NC(=O)c2ccccc2)cc1C(N)=O	i	i	nt	i	nt	nt
SMILES	Fh CTSL1 inh	PP5 inh	PAFAH1B3 FP inh	pPAFAH inh	PAFAH2 FP inh	PAFAH1B2 FP inh
COC(=O)c1c(C)[nH]c(C(=O)OC(C)C(=O)N(C)C2CCCCC2)c1C (configuration not stated)	i	i	i	26	i	i
Cc1cc(=O)n2nc(N3CCC(C(=O)NCC(C)c4ccccc4)CC3)sc2n1 (configuration not stated)	i	i	i	i	i	i
Cc1ccc(S(=O)(=O)N[C@@H](Cc2ccccc2)C(=O)CCl)cc1	69.8	i	i	i	i	24.4
C[C@H](NC(=O)OCc1ccccc1)c1nnc([C@H](C)NC(=O)OCc2ccccc2)o1	i	i	i	i	i	i
CCOC(=O)CN(C#N)c1nc(C)cc(C)n1	19	i	i	i	i	i
O=C(COC(=O)c1cncc(Br)c1)NCC12CC3CC(CC(C3)C1)C2	nt	nt	i	nt	i	i
O=C1C(c2ccccc2)NC(=S)N1C1CCCCC1 (configuration not stated)	i	i	i	i	i	36
CCOc1ccc(NC(=O)C23CC4CC(C2)CC(c2ccccc2)(C4)C3)cc1	i	i	i	i	i	27
O=C(CNc1ccc(Cl)cc1)NNC(=S)NCc1ccccc1	i	i	i	i	i	i
CCC(C)NC(=S)NNC(=O)c1ccncc1 (configuration not stated)	20	i	i	i	i	i
CCOC(=O)c1sc2nc(C)nc(N3CCN(S(=O)(=O)c4ccccc4)CC3)c2c1C	nt	nt	i	i	i	i
CC(OC(=O)C1=Cc2ccccc2OC1)C(=O)NCC1CCCO1 (configuration not stated)	nt	nt	i	nt	i	i
Nc1ccc(CSc2ccc(Cl)cc2)cc1	i	i	i	i	i	39
Cc1ccc(/C(N)=N/OC(=O)CCc2ccccc2)cc1	i	i	i	i	i	i
COc1ccc(-c2cc(=O)oc3c(C)c(OCc4nn[nH]n4)ccc23)cc1	i	i	i	i	i	i
Nc1c(/C=C2/C=CC(=O)C(O)=C2)c(=O)nc2sc(CC(=O)N3CCCCC3)nn12	i	i	i	32	35	54
CC(C)NC(=O)N(C)C[C@H]1Oc2c(NC(=O)Nc3ccc(C(F)(F)F)cc3)cccc2C(=O)N([C@H](C)CO)C[C@@H]1C	nt	nt	i	i	i	i
CCC(C)(C)C1CCC2(CC1)NC(=O)N(CC(=O)NCCc1ccc(OC)c(OC)c1)C2=O (configuration not stated)	nt	i	i	i	i	25.4
Cc1ccc(NC(=O)C2(c3ccc([N+](=O)[O-])cc3)CCCC2)cc1	i	i	i	i	i	25
O=C(COC(=O)c1ccccc1SCC(=O)N1CCCC1)NCc1ccccc1	i	i	i	i	i	i
CC(Nc1ccc(Cl)cc1)c1cc(Cl)ccc1O (configuration not stated)	i	i	i	i	i	43
COc1ccc(C(=O)CCc2ccccc2)c(O)c1	i	i	i	i	i	i
CCC(C)(C)C1CCC2(CC1)NC(=O)N(CC(=O)N1CCN(C(=O)c3ccco3)CC1)C2=O (configuration not stated)	nt	i	i	i	i	24.7
c1ccc(SCc2cc(-c3ccccc3)no2)cc1	i	i	i	i	i	26
O=C(NCc1cc2ccccc2[nH]1)C1CCC(=O)N(CCCN2CCCC2=O)C1 (configuration not stated)	i	i	i	i	i	i
Cc1nc(N2CCCC2)c2nnn(Cc3ccccc3Cl)c2n1	18	i	i	i	i	i
O=C(NNS(=O)(=O)c1ccc(Br)cc1)C1CCCCC1	i	i	i	i	i	28
